# Source: PubChem BioAssay (National Center for Advancing Translational Sciences (NCATS))
# B2AR arrestin ag – beta-arrestin recruitment by human beta2-adrenergic receptor ligands | HTLA Tango cells, beta-arrestin recruitment, luciferase luminescence, 18 h | Potency, µM (doses to about 46.1 µM), most hits filed as activators | 44,000 tested, under 10 active;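 also: potency is read from the fitted curve at half-maximal effect; 0% = DMSO and full agonism = EC100 isoproterenol or metaproterenol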
#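 Ligand-induced beta-arrestin recruitment to recombinant beta2-AR is measured via a tTA-driven luciferase reporter in Tango cells after 18 hr compound exposure at 37 degrees C. Concentrations span up to 46 microM.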
# DRV1 agonist – GPR32 (DRV1) agonism, beta-arrestin recruitment. CHO-K1 GPR32 beta-arrestin PathHunter luminescence, 90 min; zero percent set by DMSO-only wells. 2.5% of 48,000 active. activation, % at 76.9 µM;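 active = activation of at least 60% and not above a set upper limit, about 1 call in 100 departs from these limits; inconclusive = activation of 40% to 60%, or above that upper limit; inactive = activation under 40%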; also: 0% is about no effect
#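 Readings come from a cell-based beta-arrestin complementation format: CHO-K1 GPR32 stable cells (2,500/well) treated 90 min with compounds, then beta-Gal substrate added for 1 h before chemiluminescence imaging.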
# FH mod – Identification of activators of human fumarate hydratase by quantitative high-throughput screening; 0.22% of 54,000 active; FH coupled MDH/diaphorase resazurin fluorescence, 15 min; AID 1347055, 2019; Potency, µM (top dose mostly 79.9 µM), inactives show at the top dose activity change, negative = inhibition, actives largely listed as inhibitors; Fumarate hydratase, mitochondrial (Homo sapiens), P07954; also: potency is read from the fitted curve at half-maximal effect; % is scaled to controls: 0 for no effect and ±100 for the full control effect; the screen sought activators but most active calls are inhibition curves; nearly all actives have a fitted effect of over 45% in size
# GALK inh – inhibitors of human galactokinase (GALK). P51570. recombinant GALK, Kinase-Glo ATP luminescence, 1 h. Potency, µM (highest dose often 57.5 µM), inactives show at the top dose activity, negative = inhibition, hits mostly inhibitors. 44,000 tested, under 10 active;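 also: plate controls were full GALK reaction for no effect and reaction lacking GALK for full effect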
#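 5 nM GALK with 35 µM ATP and 100 µM galactose in HEPES pH 8.0, MgCl2, NaCl, DTT, BSA; 1 h RT reaction, remaining ATP detected by Kinase-Glo Plus luminescence after 10 min; qHTS concentration series.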
# TSG101-PTAP inh – TSG101-PTAP interaction inhibition, HIV-1 budding; Q99816; Fluorescence polarization, FITC-PTAP peptide/Tsg101, 20 min; Potency, µM (titrated, usually from 115 µM), hits mostly inhibitors; 44,000 tested, under 10 active; also: potency is read from the fitted curve at half-maximal effect; 0% is about no effect
#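 qHTS FP binding, 20 min r.t.: 10 uM Tsg101 domain + 50 nM FITC-PTAP peptide, pH 7.5 HEPES buffer with TCEP and EDTA.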
# NTMT1 inhibitor – inhibitors of human N-terminal methyltransferase NTMT1; Q9BV86; NTMT1 MTase-Glo SAH luminescence, purified enzyme; Potency, µM (doses to about 114 µM), for the others: at the top dose activity change, negative = inhibition, hits mostly inhibitors; 2.5% of 59,000 active; AID 1645870;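 also: potency is read from the fitted curve at half-maximal effect; plate controls were DMSO vehicle for no effect and no enzyme for full effect; nearly all actives have a fitted effect of over 65% in size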
# Target sequence (Q9BV86 whole entry, looked up): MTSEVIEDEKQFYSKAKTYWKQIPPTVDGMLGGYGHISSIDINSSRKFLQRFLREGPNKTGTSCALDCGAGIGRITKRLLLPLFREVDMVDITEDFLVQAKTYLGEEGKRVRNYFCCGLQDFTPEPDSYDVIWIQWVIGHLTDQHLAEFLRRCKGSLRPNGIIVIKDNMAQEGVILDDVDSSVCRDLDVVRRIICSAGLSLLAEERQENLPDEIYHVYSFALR
# CLK4 inh-1 – inhibits human CLK4 kinase in Kinase-Glo confirmation; recombinant Clk4, Kinase-Glo ATP luminescence, 4.5 h; Potency, µM (series often up to 76.9 µM), without a hit: at the highest dose activity, negative = inhibition, usual class: inhibitors; 90% of 90 active; shares compounds with NTMT1 inhibitor
# CLK4 inh-2 – blocks human CLK4 kinase in radiometric assay. shares compounds with NTMT1 inhibitor. Reaction Biology kinase assay, 10 uM ATP. Potency, µM, actives largely listed as inhibitors. 100% of 65 active. AID 504421; calls by dose curve
# DYRK1A RBC – DYRK1A kinase inhibition. 90% of 65 active. shares compounds with NTMT1 inhibitor. Potency, µM, usual class: inhibitors. Reaction Biology kinase assay, 10 uM ATP. AID 504424;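 active = compounds that showed inhibition of Dyrk1a and received a fitted potency; inactive = compounds that showed no inhibition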
# CLK2 inh – blocks human CLK2 kinase in radiometric assay. AID 504427. Reaction Biology kinase assay, 10 uM ATP. shares compounds with NTMT1 inhibitor. 90% of 65 active. Potency, µM, usual class: inhibitors;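 active = compound that inhibits Clk2 kinase in the dose series, with an IC50 potency reported; inactive = no inhibition seen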
# CLK3 inh – CLK3 kinase inhibition; 40% of 65 active; shares compounds with NTMT1 inhibitor; Potency, µM, actives largely listed as inhibitors; recombinant CLK3 kinase assay, 10 uM ATP;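 active = compounds that inhibited Clk3 enough in the ten-dose series to give a half-maximal potency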
# DYRK1B RBC – DYRK1B kinase inhibition. shares compounds with NTMT1 inhibitor. Recombinant Dyrk1b kinase assay, 10 uM ATP. Potency, µM, actives largely listed as inhibitors. 80% of 65 active. AID 504429;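 active = compounds whose dose response shows an inhibitor phenotype against the kinase Dyrk1b; inactive = compounds showing no inhibitor phenotype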
# CLK1 inh – CLK1 kinase inhibition. shares compounds with NTMT1 inhibitor. recombinant Clk1 kinase assay, 10 uM ATP. Potency, µM, actives largely listed as inhibitors. 90% of 65 active. AID 504430;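 active = compounds that block the splicing kinase Clk1 enough to give a fitted half-inhibition concentration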
# Sfp qHTS opt – inhibitors of Bacillus subtilis Sfp PPTase, optimization followup; shares compounds with NTMT1 inhibitor; purified Sfp PPTase enzyme activity, qHTS; Potency, µM (doses to about 114 µM), without a hit: at the highest dose activity change, negative = inhibition, usual class: inhibitors; 78% of 230 active; AID 540350
# HM489 growth – B. subtilis HM489 growth inhibition | Potency, µM (series often up to 114 µM), for inactives: at the top dose activity change, negative = inhibition, usual class: inhibitors | shares compounds with NTMT1 inhibitor | 50% of 220 active | AID 540353 | B. subtilis HM489 (acpS-) growth, BacTiter-Glo, 5 h
# Sfp gel opt – Sfp PPTase inhibition, gel-based detection; AID 540355; 54% of 220 active; purified Sfp PPTase, gel-based product detection; Potency, µM (titrated, usually from 250 µM), inactives show at the top dose activity change, negative = inhibition, actives largely listed as inhibitors; shares compounds with NTMT1 inhibitor
# Sfp SAR2 – inhibitors of Bacillus subtilis Sfp PPTase, SAR round 2; shares compounds with NTMT1 inhibitor; purified Sfp enzyme, PPTase activity, qHTS; Potency, µM (titrated, usually from 57.1 µM), inactives show top-dose activity change, negative = inhibition, actives largely listed as inhibitors; 87% of 230 active; AID 602370
# HSD17B4 inh – inhibits human HSD17B4, off-target for HPGD inhibitors; purified HSD17B4, estradiol/NAD+, NADH fluorescence; Potency, µM (top dose mostly 57.1 µM), without a hit: at the top dose activity change, negative = inhibition, most hits filed as inhibitors; 10% of 230 active; AID 743187; shares compounds with NTMT1 inhibitor
# ALDH1A1 counter – counter-screen for HPGD inhibitors: human ALDH1A1 inhibition; Potency, µM (series often up to 57.1 µM), for the others: at the top dose activity change, negative = inhibition, actives largely listed as inhibitors; recombinant ALDH1A1, NADH fluorescence, propionaldehyde/NAD+; 93% of 230 active; shares compounds with NTMT1 inhibitor; AID 743195
# Target sequence (P00352 whole entry, looked up): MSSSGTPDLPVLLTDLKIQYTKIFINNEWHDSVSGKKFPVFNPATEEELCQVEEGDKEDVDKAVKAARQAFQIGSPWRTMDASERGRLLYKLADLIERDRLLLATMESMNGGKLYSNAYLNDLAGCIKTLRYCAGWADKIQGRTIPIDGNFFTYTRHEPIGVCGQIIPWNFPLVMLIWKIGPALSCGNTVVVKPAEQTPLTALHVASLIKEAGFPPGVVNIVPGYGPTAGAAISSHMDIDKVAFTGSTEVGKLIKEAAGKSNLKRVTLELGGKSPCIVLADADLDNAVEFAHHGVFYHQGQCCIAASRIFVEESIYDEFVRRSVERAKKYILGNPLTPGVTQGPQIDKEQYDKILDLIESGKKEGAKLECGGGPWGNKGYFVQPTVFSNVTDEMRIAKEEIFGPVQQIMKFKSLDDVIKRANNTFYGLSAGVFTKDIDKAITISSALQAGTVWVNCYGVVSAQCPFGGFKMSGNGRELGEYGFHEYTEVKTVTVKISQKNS
# NNMT counter – human NNMT inhibition, NTMT1 counter-screen. shares compounds with NTMT1 inhibitor. NNMT MTase-Glo luminescence, SAH detection. Potency, µM (titrated, usually from 57.1 µM), without a hit: at the highest dose activity, negative = inhibition, usual class: inhibitors. 10% of 120 active
# Numbers without * were called inactive; i = inactive; ? = inconclusive; · = not tested or not shown; [ ] = another dose, or the depositor's remark. Rows were chosen to be rich in hits. Some 3.7% of all compounds tested hit in one or more screens of this group. Unless noted, calls follow the shape of the dose curve; as a rule, active = well fitted curve in the direction sought with a large enough effect; inconclusive = small, poorly fitted or top-dose-only effect, or another doubt; inactive = no such curve, though single readings can be large; an effect the other way counts as inactive or inconclusive.
SMILES,B2AR arrestin ag,DRV1 agonist,FH mod,GALK inh,TSG101-PTAP inh,NTMT1 inhibitor,HSD17B4 inh,ALDH1A1 counter,others
O=C(Cc1c(F)cccc1F)Nc1cc(OCc2ccc(Cl)cc2)ccn1,·,·,-21%,·,·,1%[57.5 µM],·,·,NNMT counter=?
Cc1ccnc(NC(=S)NCCN(C)c2cccc(C(F)(F)F)c2)c1,·,·,·,·,·,-3%,-5%,15µM*,Sfp qHTS opt=?;HM489 growth=3%;Sfp gel opt=-11%;Sfp SAR2=?
O=C(O)c1ccc(-c2ccc3ncnc(N4CCOCC4)c3c2)o1,·,·,·,·,·,-1%,·,·,CLK4 inh-1=0.65µM*;CLK4 inh-2=3*;DYRK1A RBC=45µM*;CLK2 inh=33µM*;CLK3 inh=i;DYRK1B RBC=34µM*;CLK1 inh=46µM*
C#Cc1cccc(Nc2ncnc3cc(OC)c(OCCCCCCC(=O)NO)cc23)c1,·,·,11%,·,·,13µM*,·,·,NNMT counter=?
C/C(=C/CO)CC[C@H]1[C@]2(C)C[C@H](O)CC(C)(C)[C@H]2CC[C@]1(C)O,·,·,8%[53.3 µM],·,·,5%[29.8 µM],·,·,
Cn1c(=O)n(C)c2cc(N3CCCC3)c(NC(=O)Nc3ccccc3)cc21,i,39,-9%,2%,i,?,·,·,
COc1cc2c(NC3CCN(C(C)C)CC3)nc(N3CCCN(c4ccccc4)CC3)nc2cc1OCCCN1CCCC1,·,·,·,·,·,·,·,·,NNMT counter=-11%
COc1cccc(CN2C(=O)c3ccccc3NC2c2ccc(OC)c(COc3c(C)cc(NC(C)=O)cc3C)c2)c1 (centres undefined),·,·,·,·,·,13%,·,·,
CC(C)c1cc(CNc2nc(Nc3cc(C4CC4)[nH]n3)cc(N3CCN(C)CC3)n2)on1,·,·,2%,·,·,?,·,·,NNMT counter=-16%
COc1ccc(OC)c(C(=O)Nc2nc(-c3ccccc3)cs2)c1,·,·,·,·,·,15%,·,·,
Nc1nccc2c1ncn2[C@@H]1C=C(CO)[C@@H](O)[C@H]1O,·,·,·,·,·,-97%,·,·,
CCOc1ccccc1C(=O)Nc1ccc2nc(N(CC)CC)cc(C)c2c1,i,-10,-2%,3%,i,-5%,·,·,
COC(=O)c1ccccc1NC(=O)Cn1nnc(-c2ccc(OC)cc2)n1,i,-1,-6%,2%,i,5%,·,·,
Cc1ccccc1N1CCN(S(=O)(=O)C[C@]23CC[C@H](C[C@@H]2NC(=O)[C@@H](N)CCS(C)(=O)=O)C3(C)C)CC1,·,·,24%,·,·,?,·,·,
CC1CC(O)CC(C)(C)C1(O)CCO (centres undefined),·,·,3%,·,·,1%,·,·,
Cc1cc(C)nc(NC(=S)N2CCN(c3ccc(Cl)nn3)CC2)c1,·,·,·,·,·,?,-18%,19µM*,Sfp qHTS opt=12µM*;HM489 growth=21%;Sfp gel opt=?;Sfp SAR2=3.6µM*
CC(O)c1ccc(-c2ccc3ncnc(N4CCOCC4)c3c2)o1 (centres undefined),·,·,·,·,·,?,·,·,CLK4 inh-1=0.41µM*;CLK4 inh-2=1.9*;DYRK1A RBC=29µM*;CLK2 inh=19µM*;CLK3 inh=i;DYRK1B RBC=45µM*;CLK1 inh=9µM*
C[C@@H]1CC2C3C[C@H](F)C4=CC(=O)C=C[C@]4(C)[C@@]3(F)[C@@H](O)C[C@]2(C)[C@@]1(OC(=O)c1ccco1)C(=O)SCF (some centres undefined),·,·,·,·,·,7%,·,·,
COC(=O)c1ccnc(NC(=S)N2CCN(c3cccc(C(F)(F)F)c3)CC2)c1,·,·,·,·,·,·,17µM*,12µM*,Sfp qHTS opt=26µM*;HM489 growth=17µM*;Sfp gel opt=40µM*;Sfp SAR2=11µM*
Cc1cc(C)nc(NC(=S)N2CCN(c3nc4ccccc4s3)CC2)c1,·,·,·,·,·,?,-15%,8.6µM*,Sfp qHTS opt=0.37µM*;HM489 growth=?;Sfp gel opt=10µM*;Sfp SAR2=0.91µM*
